Measured values published in the OligoGym collection.

molecular target: ADIPOR1; assay: pooled miR-30 sensor sort-seq; sequence = guide strand; conditions: shRNA
Further: reference of the scale not given here.

Sequence	sensor-assay potency score (higher = more potent)
TAGCAGATAGTCGTTGTCCTTT	-0.519
TTATTTTTAAAAGCACTTGGGA	-0.469
TAGTCGTTGTCCTTTAGCCAGT	-0.984
ATAATTAGAAGAGCAATCCCTG	-1.25
TGAATGACAATAGACGGTGTGA	0.0155
TAATTAGAAGAGCAATCCCTGA	-1.23
TCTCTGAATGACAATAGACGGT	-0.907
TTGCTCTTCTTCAGCTTTGGGT	-0.543
AAACTCTTCCATCTTCTCCATG	-1.3
TAGACGGTGTGAAAGAGCCAGG	-1
TAGAAGGAATAATAGAGCCAGG	-1.35
ATGAAGTACATATTTGGTCTGA	-0.176

molecular target: ADORA2B; assay: as above; conditions: shRNA

Sequence	sensor-assay potency score (higher = more potent)
TAGAAGTCAGTGCAGAAGCCCA	-0.856
TTTCACAATGAAAACCAGCCGT	-0.477
TTGACAACTGAATTGGCATGTG	-0.143
TTGAAATATACCATGTAGCTCA	0.0522
TTGGTGGCACTGTCTTTACTGT	-1.19
TTTGTCAATCCTTGGAGCCTAC	-0.74
TATACCATGTAGCTCATGGGGA	-0.182
TTTATTTTTCCATTGCCTCTAA	0.2
TCCCACTCTTGACATCTGCTTG	-0.99
TAAATATATTTGTCAATCCTTG	-0.669
TTAATGTAGATCACCAGCATTA	-1.17
